GDH-TPI inh: GDH-TPI coupling enzyme inhibitors, primary screen, artefact control for M. tuberculosis FBA inhibitor project, biochemical, absorbance, full deck | 1.2% of 360,000 active | GDH-TPI coupled enzyme counterscreen, NADH absorbance | inhibition, % at 4.8 µM; in the data active = inhibition above about 30%
VHR inh abs: VHR1 phosphatase inhibitors, primary screen, biochemical, absorbance, uHTS; Dual specificity protein phosphatase 3 (Homo sapiens), P51452; recombinant VHR phosphatase, pNPP absorbance; inhibition, % at 13.3 µM; 0.52% of 290,000 active; AID 1654, 2009; in the data active = inhibition above about 50%
Target sequence (P51452 whole entry, looked up): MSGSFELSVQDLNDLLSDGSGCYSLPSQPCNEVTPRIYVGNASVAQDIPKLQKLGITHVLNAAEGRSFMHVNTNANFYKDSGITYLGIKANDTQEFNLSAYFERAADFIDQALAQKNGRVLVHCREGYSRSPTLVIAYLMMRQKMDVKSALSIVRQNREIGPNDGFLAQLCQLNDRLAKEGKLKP
Mtb FBA inh: Mtb FBA enzyme inhibitors, primary screen, biochemical, fluorescence, strain H37Rv | Fructose-bisphosphate aldolase (Mycobacterium tuberculosis (strain ATCC 25618 / H37Rv)), … | inhibition, % at 1 µM | 2.3% of 360,000 active | purified M. tuberculosis FBA, fluorescence read-out; in the data active = inhibition above about 27%
Target sequence (P9WQA3 whole entry, looked up): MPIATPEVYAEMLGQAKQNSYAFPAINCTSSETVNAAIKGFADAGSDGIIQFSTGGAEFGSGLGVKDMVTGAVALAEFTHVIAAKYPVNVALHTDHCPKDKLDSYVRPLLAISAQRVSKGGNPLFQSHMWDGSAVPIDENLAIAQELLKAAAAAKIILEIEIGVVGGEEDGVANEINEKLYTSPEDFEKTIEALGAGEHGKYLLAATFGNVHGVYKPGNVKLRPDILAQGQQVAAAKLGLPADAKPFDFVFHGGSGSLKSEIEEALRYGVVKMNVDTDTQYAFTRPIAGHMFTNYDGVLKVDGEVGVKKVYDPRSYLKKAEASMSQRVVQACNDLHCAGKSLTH
Mtb hypoxia rep: PubChem AID 1159583 | M. tuberculosis hypoxia-regulated fluorescent reporter, fluorescence | fluorescence inhibition, % (no concentration beside the values) | 0.1% of 300,000 active; in the data active = fluorescence inhibition mostly above about 23%, no sharp cut-off; inactive = mostly below about 17%
Mtb betalactam: beta-lactam sensitization of Mtb H37Rv, H37Rv | AID 434955, 2010 | inhibition, % at 25 µM | 0.27% of 330,000 active | M. tuberculosis H37Rv growth with meropenem, percent inhibition; call rule not given here;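 note: growth measured after seven days incubation then overnight dye step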
Numbers stand for hits; - = inactive; . = no result shown; + = active, no number; ! = repeats disagree. Compounds with a hit are over-represented: about 3.6% of the library has one in this group of screens.

SMILES	GDH-TPI inh	VHR inh abs	Mtb FBA inh	Mtb hypoxia rep	Mtb betalactam
Nc1c(Cl)cc(Cl)cc1C(=O)OCC(=O)N1CCCC1=O	-	.	-	-	-
COc1cc(/C=N/NC(=O)c2sc(N)c(C#N)c2C)ccc1O	61	-	-	.	-
CC(=O)c1ccc(NS(=O)(=O)Cc2ccccc2)cc1	35	-	-	-	-
O=C(C1CC1)N1CCN(c2ccc(O)cc2)CC1	-	56.2	-	-	-
COc1ccc(C=NNC(=O)c2[nH]c(C)c(C(=O)NN=Cc3ccc(OC)cc3)c2C)cc1	.	.	.	-	.
CCOC(=O)N1CCN(Cc2c(F)cccc2Cl)CC1	-	51	-	-	.
COc1cc(NS(=O)(=O)c2ccc(NC(C)=O)cc2)nc(OC)n1	-	-	-	-	-
COc1cc(Cn2c3ccc(NC(=O)CC(C)(C)C)cc3c(=O)n2C)ccc1F	-	.	178	.	.
CCN(CC)CCN(C(=O)c1cc2c(ccc3ccccc32)oc1=O)c1nc2cc3c(cc2s1)OCCO3	-	-	+	-	-
Cc1ccc(C)c(C=NNC(=S)NC(C)C)c1	.	.	.	-	.
CC1(C)CC2CC(C)(CN2C(=O)COC(=O)c2cc(Cl)cc(Cl)c2N)C1 (configuration not stated)	-	-	-	-	-
CCn1c(C)csc1=NC(=S)Nc1ccccc1C	.	.	.	-	.
Cc1nn2cc(-c3ccc(Cl)cc3)nc2s1	-	-	-	-	-
CC(=NNC(=O)c1cccs1)c1cccnc1	.	.	.	-	.
O=C(CC1CC=CCCCC(=O)OC(c2ccccc2)CNC1=O)NC(CO)Cc1ccccc1 (configuration not stated)	.	.	.	-	.
CCCCn1c(C)cc(/C=C(\C#N)C(=O)O)c1C	-	-	-	-	-
COc1ccc(C=NNC(=O)c2sccc2C)cc1Cn1nc(C)cc1C	.	.	.	-	.
O=C(CC1CC=CCC(Cc2ccc(F)cc2)C(=O)OC(c2ccccc2)CNC1=O)NCCO (configuration not stated)	.	.	.	-	.
CC(=O)Nc1ccc(S(=O)(=O)NCC2CCC(C(=O)NCCCN(C)Cc3ccccc3)CC2)cc1 (configuration not stated)	-	-	-	-	-
O=C(N/N=C/c1ccc(N2CCOCC2)s1)c1ccc(O)cc1	34	.	-	.	.
O=C(CC1SC(=O)N(Cc2ccccc2)C1=O)Nc1nccs1 (configuration not stated)	-	53	-	.	-
CC1(C)Cc2c(sc(NC(=O)c3ccco3)c2C#N)CO1	31	-	-	-	-
COc1ccc(-c2cc(=NCCC(=O)O)c3cc(C)ccc3o2)cc1	-	-	+	-	.
COc1ccc(-c2cc(=NC(CC(C)C)C(=O)O)c3cc(C)ccc3o2)cc1 (configuration not stated)	-	-	+	-	-
Cc1cc(C)n(CC(=O)NN=Cc2ccc(C)o2)n1	.	.	.	-	.
SMILES	GDH-TPI inh	VHR inh abs	Mtb FBA inh	Mtb hypoxia rep	Mtb betalactam
CCOc1ccc(C(=O)Nc2nnc(SCC(=O)NCC3CCCO3)s2)cc1 (configuration not stated)	38	-	-	-	-
COCCNC(=O)CCSc1nc(-c2ccc(OC)cc2)cc(C(F)(F)F)n1	36	-	-	.	-
CCCCNC(=S)N(CCCO)Cc1cc2cc3c(cc2[nH]c1=O)OCCO3	-	51.3	-	-	-
Nc1c(C(=O)NCc2ccco2)c2nc3ccccc3nc2n1Cc1ccccc1	-	-	112	-	-
Cc1c(C(=O)/C=C/N(C)C)nnn1-c1ccc(Cl)cc1Cl	33	-	-	-	-
CNC(=S)NN=Cc1cc(Br)cc(Br)c1O	.	.	.	-	.
CCCc1cc(=O)oc2cc(OCC(=O)NCCN3CCOCC3)c(Cl)cc12	33	.	-	.	.
O=C(C1=C(O)C(=O)N(CCN2CCOCC2)C1c1cccc([N+](=O)[O-])c1)c1cc2ccccc2o1 (configuration not stated)	-	.	-	.	.
N#Cc1ccc2c(c1)nc1ccccn12	-	-	+	-	-
CCCc1nnc(NC(=O)C(=O)NCCN(C)C)s1	31	-	-	.	.
CC(C)(C)NC(=O)CSc1nc(N)cc(=O)[nH]1	-	-	-	-	-
CNC(=S)N/N=C/c1c(C(=O)OC)cnn1-c1ccc(F)cc1F	46.2	-	-	.	-
CCNc1ccc(S(=O)(=O)NCCN(C)C)cc1[N+](=O)[O-]	-	-	-	-	-
COCCCn1c(C)nnc1SCC(=O)Nc1cccc(C)c1	-	60.0	-	-	-
Cc1cc(NN=Cc2ccc(O)cc2O)nc(N2CCOCC2)n1	.	.	.	-	.
Cc1nn(C)cc1C=NCCOCc1ccccc1	-	52	-	-	-
CC1CN(Cc2cc(=O)oc3cc(O)c(Cl)cc23)CC(C)O1 (configuration not stated)	-	-	+	-	-
Cc1ccccc1COc1cccc(C=NNC(=O)c2nnn(-c3nonc3N)c2C)c1	.	.	.	-	.
S=c1[nH]nc(C2CCCCC2)n1N=Cc1ccccc1Br	.	.	.	-	.
O=c1oc2ccccc2c2c1SC(C(F)(F)F)C2 (configuration not stated)	-	56	+	-	-
O=C(C=Cc1cn(-c2ccccc2)nc1-c1ccc2c(c1)OCCO2)NCCO	.	.	.	-	.
Cc1ccc(C(=O)N/N=C/c2ccc(N3CCOCC3)cc2)c(C)c1	34	-	-	.	-
COc1cccc(OC)c1C(=O)Nc1nnc(-c2cccs2)s1	-	-	-	-	-
CC(/C=N/NC(=O)Cn1cnc2c1c(=O)n(C)c(=O)n2C)=C\c1ccco1	41	-	-	.	-
O=P(C(=NO)Sc1ccccc1)(N1CCOCC1)N1CCOCC1	.	.	.	-	.
SMILES	GDH-TPI inh	VHR inh abs	Mtb FBA inh	Mtb hypoxia rep	Mtb betalactam
Fc1ccc(COc2ccc(C(=S)N3CCCC3)cc2)cc1	-	-	-	-	-
Cc1ccc(S(=O)(=O)N2CCN(CC(=O)NN=Cc3ccco3)CC2)cc1	.	.	.	-	.
Cc1ccc(CN2CCN(N=Cc3ccc(Cl)c([N+](=O)[O-])c3)CC2)cc1	.	.	.	-	.
COc1ccc(-c2nc(C#N)c(NCC3CCCO3)o2)cc1OC (configuration not stated)	-	-	180.2	-	-
COc1cc(CNc2ccc3[nH]c(=O)[nH]c3c2)ccc1OCc1ccc(F)cc1	-	-	-	-	-
CCN(CC)c1ccc(/C=N/NC(=O)c2cc3ccccc3[nH]2)cc1	32	-	-	.	-

High-throughput results (PubChem BioAssay)
